Targets with a hit are over-represented here; the source holds about 7,900 in all. About 0.6% of all pairs of compound and target were hits. Unmarked numbers belong to inactive results.
The targets below were run with CN1CC[C@H](c2c(O)cc(O)c3c(=O)cc(-c4ccccc4Cl)oc23)[C@H](O)C1 [alvocidib] (assay: log2 fold change, soluble protein after heating vs DMSO (PISA); higher = thermal stabilisation; K562 cells, 10 uM, 30 min; active = over 0.2 and 3.5 SD of the protein, either way, in both replicates (recomputed)).
Method in brief: (§1)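 Quantification of soluble protein used TMTpro 16plex LC-MS/MS, with channel sums equalised. Samples were the supernatant after 21,000xg for 90 min of pooled aliquots from K562 cells (2×10^6 cells/mL) treated with 10 μM compound for 30 min, heated for 3 min over 48°C-58°C, and extracted in PBS with 0.5% NP-40 at 4°C. Values, from duplicates, describe thermal stability against control samples on a log2 fold-change scale.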

Chain of UniProt Q14681 (Q14681 whole entry, looked up): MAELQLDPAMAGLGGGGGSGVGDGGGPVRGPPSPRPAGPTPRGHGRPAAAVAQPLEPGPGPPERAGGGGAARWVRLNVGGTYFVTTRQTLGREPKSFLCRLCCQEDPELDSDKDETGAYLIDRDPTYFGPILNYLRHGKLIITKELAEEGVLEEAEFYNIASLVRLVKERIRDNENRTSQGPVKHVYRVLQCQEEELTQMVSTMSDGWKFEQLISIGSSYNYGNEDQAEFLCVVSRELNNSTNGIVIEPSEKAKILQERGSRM
Chain of UniProt P07948 (P07948 whole entry, looked up): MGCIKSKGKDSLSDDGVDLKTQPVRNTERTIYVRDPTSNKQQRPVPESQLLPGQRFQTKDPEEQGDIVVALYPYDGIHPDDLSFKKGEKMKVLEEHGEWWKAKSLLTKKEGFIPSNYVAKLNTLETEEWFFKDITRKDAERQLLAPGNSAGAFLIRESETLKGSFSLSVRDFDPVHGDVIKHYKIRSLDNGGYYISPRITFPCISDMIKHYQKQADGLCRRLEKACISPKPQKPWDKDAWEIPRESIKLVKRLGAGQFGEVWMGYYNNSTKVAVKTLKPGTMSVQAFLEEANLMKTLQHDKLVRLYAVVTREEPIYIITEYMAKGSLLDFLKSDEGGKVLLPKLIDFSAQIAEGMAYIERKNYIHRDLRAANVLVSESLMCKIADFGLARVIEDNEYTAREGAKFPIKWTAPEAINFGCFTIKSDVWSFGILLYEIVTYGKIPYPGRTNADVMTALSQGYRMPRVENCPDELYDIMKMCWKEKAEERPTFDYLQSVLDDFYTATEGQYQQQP
Chain of UniProt P23276 (P23276 whole entry, looked up): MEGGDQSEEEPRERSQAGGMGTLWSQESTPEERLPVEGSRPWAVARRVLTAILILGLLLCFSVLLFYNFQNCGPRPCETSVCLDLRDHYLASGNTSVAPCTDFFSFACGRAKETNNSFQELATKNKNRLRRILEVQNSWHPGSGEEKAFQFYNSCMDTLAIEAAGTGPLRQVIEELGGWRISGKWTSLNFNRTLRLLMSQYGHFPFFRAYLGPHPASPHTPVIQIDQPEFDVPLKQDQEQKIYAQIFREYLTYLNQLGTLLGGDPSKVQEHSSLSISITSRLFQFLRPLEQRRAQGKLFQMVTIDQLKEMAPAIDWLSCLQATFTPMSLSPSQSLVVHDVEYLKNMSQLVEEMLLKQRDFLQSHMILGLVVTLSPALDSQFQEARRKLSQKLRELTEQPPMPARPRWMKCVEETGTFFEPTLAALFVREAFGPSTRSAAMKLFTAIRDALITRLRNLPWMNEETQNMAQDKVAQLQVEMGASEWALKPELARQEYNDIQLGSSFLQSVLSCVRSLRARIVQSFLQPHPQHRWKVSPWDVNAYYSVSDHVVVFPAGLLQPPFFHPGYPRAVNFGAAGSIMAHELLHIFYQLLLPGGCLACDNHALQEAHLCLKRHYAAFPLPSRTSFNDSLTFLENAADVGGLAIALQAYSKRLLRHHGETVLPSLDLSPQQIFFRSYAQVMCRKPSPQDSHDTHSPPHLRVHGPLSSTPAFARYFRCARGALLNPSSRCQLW
Chain of UniProt A1L0T0 (A1L0T0 whole entry, looked up): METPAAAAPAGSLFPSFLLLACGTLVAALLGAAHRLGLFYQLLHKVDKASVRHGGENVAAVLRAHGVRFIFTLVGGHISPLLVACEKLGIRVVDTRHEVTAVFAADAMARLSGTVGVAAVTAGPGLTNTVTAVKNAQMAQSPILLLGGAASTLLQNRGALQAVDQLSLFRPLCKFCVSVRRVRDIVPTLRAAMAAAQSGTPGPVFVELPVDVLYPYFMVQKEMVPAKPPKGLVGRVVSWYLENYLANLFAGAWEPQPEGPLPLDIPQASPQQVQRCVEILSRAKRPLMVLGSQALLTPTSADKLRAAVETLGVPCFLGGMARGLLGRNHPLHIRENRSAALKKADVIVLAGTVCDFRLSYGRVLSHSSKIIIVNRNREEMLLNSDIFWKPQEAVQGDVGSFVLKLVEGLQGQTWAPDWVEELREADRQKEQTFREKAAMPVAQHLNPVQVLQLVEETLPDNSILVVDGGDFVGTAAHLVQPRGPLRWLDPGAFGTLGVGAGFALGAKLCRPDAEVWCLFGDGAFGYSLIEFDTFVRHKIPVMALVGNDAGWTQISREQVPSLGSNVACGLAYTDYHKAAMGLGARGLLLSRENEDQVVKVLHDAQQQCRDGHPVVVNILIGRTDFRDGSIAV
Chain of UniProt Q9BQK8 (Q9BQK8 whole entry, looked up): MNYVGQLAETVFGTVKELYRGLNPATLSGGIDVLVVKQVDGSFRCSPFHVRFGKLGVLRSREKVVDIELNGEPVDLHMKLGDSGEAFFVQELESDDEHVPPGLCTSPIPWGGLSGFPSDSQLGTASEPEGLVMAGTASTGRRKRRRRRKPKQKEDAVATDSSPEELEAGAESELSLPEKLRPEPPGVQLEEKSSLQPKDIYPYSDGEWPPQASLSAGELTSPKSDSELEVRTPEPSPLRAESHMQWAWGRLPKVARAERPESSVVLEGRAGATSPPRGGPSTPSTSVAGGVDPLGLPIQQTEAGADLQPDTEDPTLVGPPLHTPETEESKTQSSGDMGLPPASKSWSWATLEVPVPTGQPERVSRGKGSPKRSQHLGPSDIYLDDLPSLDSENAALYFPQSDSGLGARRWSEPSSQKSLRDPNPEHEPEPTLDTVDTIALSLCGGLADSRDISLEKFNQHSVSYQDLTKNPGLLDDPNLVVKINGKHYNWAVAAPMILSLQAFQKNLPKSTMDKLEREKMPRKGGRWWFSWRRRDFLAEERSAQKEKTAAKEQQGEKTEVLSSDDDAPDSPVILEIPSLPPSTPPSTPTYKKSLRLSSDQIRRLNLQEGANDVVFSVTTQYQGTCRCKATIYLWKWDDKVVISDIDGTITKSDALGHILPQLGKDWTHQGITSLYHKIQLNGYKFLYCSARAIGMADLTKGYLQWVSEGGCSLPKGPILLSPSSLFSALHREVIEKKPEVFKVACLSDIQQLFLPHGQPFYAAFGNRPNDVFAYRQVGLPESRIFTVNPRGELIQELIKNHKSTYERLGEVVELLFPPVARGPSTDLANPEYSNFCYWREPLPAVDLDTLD
Chain of UniProt Q07666 (Q07666 whole entry, looked up): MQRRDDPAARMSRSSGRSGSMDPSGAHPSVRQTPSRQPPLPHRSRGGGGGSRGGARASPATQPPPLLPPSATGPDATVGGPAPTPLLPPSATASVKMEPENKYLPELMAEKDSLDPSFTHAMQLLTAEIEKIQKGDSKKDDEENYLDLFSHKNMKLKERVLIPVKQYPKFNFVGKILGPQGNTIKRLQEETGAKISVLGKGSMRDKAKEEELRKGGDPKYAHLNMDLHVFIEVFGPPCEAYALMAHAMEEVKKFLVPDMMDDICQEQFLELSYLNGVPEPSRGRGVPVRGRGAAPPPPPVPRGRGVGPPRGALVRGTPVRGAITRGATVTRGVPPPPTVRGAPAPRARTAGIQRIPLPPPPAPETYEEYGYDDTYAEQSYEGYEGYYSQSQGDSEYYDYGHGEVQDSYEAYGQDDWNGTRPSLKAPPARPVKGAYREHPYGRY
Chain of UniProt Q13418 (Q13418 whole entry, looked up): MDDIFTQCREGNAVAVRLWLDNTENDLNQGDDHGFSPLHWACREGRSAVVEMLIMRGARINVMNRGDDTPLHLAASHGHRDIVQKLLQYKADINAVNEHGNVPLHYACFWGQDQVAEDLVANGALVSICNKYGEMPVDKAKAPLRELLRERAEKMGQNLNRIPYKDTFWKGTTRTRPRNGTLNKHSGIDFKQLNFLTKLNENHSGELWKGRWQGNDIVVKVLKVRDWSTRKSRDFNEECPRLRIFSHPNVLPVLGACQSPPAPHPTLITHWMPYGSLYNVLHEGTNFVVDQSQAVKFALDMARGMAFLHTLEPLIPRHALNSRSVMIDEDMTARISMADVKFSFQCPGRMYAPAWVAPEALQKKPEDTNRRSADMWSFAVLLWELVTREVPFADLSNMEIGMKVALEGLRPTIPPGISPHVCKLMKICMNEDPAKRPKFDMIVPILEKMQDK
Chain of UniProt P52732 (P52732 whole entry, looked up): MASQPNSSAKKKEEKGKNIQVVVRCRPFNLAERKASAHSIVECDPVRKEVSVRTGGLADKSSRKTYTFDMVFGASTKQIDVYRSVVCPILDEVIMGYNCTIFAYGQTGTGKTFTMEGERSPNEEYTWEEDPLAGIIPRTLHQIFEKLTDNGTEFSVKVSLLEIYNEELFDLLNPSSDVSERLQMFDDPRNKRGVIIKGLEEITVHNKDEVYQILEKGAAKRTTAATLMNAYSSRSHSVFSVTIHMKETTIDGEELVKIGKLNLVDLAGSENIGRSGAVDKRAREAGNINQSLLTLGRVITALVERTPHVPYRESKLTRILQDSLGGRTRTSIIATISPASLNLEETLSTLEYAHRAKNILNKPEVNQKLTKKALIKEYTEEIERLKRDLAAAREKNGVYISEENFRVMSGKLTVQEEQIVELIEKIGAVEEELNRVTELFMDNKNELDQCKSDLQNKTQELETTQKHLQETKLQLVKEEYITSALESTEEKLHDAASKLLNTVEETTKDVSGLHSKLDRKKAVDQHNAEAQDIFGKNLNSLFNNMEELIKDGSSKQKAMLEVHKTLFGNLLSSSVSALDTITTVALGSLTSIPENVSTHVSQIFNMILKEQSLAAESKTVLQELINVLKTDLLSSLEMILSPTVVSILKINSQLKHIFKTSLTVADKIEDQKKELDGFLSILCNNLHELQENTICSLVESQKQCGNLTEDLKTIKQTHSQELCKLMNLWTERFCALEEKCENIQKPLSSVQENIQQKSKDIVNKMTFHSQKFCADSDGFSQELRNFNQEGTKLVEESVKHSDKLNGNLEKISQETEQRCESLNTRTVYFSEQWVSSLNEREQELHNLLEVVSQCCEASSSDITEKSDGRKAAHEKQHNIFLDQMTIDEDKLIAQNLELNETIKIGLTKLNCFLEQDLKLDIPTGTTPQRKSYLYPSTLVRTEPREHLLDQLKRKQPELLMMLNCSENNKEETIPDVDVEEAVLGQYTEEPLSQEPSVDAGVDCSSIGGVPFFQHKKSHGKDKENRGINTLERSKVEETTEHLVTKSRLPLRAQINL

Q: For IWS1 (UniProt Q96ST2), which log2 fold change is on record?
A: 0.336 (active)

Q: With LUC7L2 (UniProt Q9Y383) as the target, how does the log2 fold change read?
A: -0.246

Q: How did the log2 fold change turn out when MARK3 (UniProt P27448) was run?
A: -0.011

Q: Which log2 fold change does the source give for MIEF1 (UniProt L0R8F8) here?
A: 0.009

Q: With KIF11 (UniProt P52732) as the target, how does the log2 fold change read?
A: 0.041

Q: Which log2 fold change does the source give for LPIN3 isoform 2 (UniProt Q9BQK8) here?
A: -0.074

Q: How did the log2 fold change turn out when INPP5B (UniProt P32019) was run?
A: -0.076

Q: Which log2 fold change does the source give for LNPEP (UniProt Q9UIQ6) here?
A: 0.01

Q: How did the log2 fold change turn out when KDM1A isoform 2 (UniProt O60341) was run?
A: -0.108

Q: For IPO13 (UniProt O94829), which log2 fold change is on record?
A: 0.013

Q: With MIEF1 (UniProt Q9NQG6) as the target, how does the log2 fold change read?
A: -0.031

Q: Which log2 fold change does the source give for KDELR2 (UniProt P33947) here?
A: 0.018

Q: With KTN1 (UniProt Q86UP2) as the target, how does the log2 fold change read?
A: 0.109

Q: KHDRBS1 (UniProt Q07666) was tested. Which log2 fold change did it give?
A: 0.027

Q: KSR1 (UniProt Q8IVT5) was tested. Which log2 fold change did it give?
A: -0.135

Q: With LUC7L3 (UniProt O95232) as the target, how does the log2 fold change read?
A: -0.049

Q: With LAMP2 (UniProt P13473) as the target, how does the log2 fold change read?
A: 0.056

Q: For MED1 (UniProt Q15648), which log2 fold change is on record?
A: -0.11

Q: Which log2 fold change does the source give for MICU2 (UniProt Q8IYU8) here?
A: 0.048

Q: Which log2 fold change does the source give for ILK (UniProt Q13418) here?
A: -0.107

Q: How did the log2 fold change turn out when KIF13A (UniProt Q9H1H9) was run?
A: -0.01

Q: How did the log2 fold change turn out when KIF3A (UniProt Q9Y496) was run?
A: -0.02

Q: For KDM5D isoform 3 (UniProt Q9BY66), which log2 fold change is on record?
A: -0.193

Q: Which log2 fold change does the source give for KIAA1324L (UniProt A8MWY0) here?
A: -0.056

Q: With MIER1 isoform 12 (UniProt Q8N108) as the target, how does the log2 fold change read?
A: -0.079

Q: Which log2 fold change does the source give for MIA2 (UniProt Q96PC5) here?
A: -0.052

Q: How did the log2 fold change turn out when LIMA1 isoform 4 (UniProt Q9UHB6) was run?
A: 0.111

Q: For METTL18 (UniProt O95568), which log2 fold change is on record?
A: -0.056

Q: Which log2 fold change does the source give for KIF21A isoform 4 (UniProt Q7Z4S6) here?
A: 0.134

Q: With LUC7L (UniProt Q9NQ29) as the target, how does the log2 fold change read?
A: 0.062

Q: How did the log2 fold change turn out when KEL (UniProt P23276) was run?
A: -0.044

Q: Which log2 fold change does the source give for LEO1 (UniProt Q8WVC0) here?
A: -0.137

Q: Which log2 fold change does the source give for LARP4 isoform 4 (UniProt Q71RC2) here?
A: 0.031

Q: With MFF (UniProt Q9GZY8) as the target, how does the log2 fold change read?
A: -0.06

Q: With MFN1 (UniProt Q8IWA4) as the target, how does the log2 fold change read?
A: -0.076

Q: MCL1 (UniProt Q07820) was tested. Which log2 fold change did it give?
A: -0.056

Q: For LYN (UniProt P07948), which log2 fold change is on record?
A: 0

Q: For ILVBL (UniProt A1L0T0), which log2 fold change is on record?
A: -0.162

Q: With KCTD2 (UniProt Q14681) as the target, how does the log2 fold change read?
A: 0.188

These targets were tested with CN1CCc2c(c3ccccc3n2Cc2ccc(C(=O)NO)cc2)C1 [Tubastatin A] in the same assay as above.
Method in brief: as §1

Q: Which log2 fold change does the source give for IWS1 (UniProt Q96ST2) here?
A: 0.04

Q: Which log2 fold change does the source give for LUC7L2 (UniProt Q9Y383) here?
A: 0.007

Q: MARK3 (UniProt P27448) was tested. Which log2 fold change did it give?
A: 0.058

Q: Which log2 fold change does the source give for MIEF1 (UniProt L0R8F8) here?
A: 0.041

Q: Which log2 fold change does the source give for KIF11 (UniProt P52732) here?
A: 0.05

Q: How did the log2 fold change turn out when LPIN3 isoform 2 (UniProt Q9BQK8) was run?
A: 0.093

Q: For INPP5B (UniProt P32019), which log2 fold change is on record?
A: 0.07

Q: With LNPEP (UniProt Q9UIQ6) as the target, how does the log2 fold change read?
A: -0.001

Q: KDM1A isoform 2 (UniProt O60341) was tested. Which log2 fold change did it give?
A: 0.127

Q: For IPO13 (UniProt O94829), which log2 fold change is on record?
A: -0.03

Q: For MIEF1 (UniProt Q9NQG6), which log2 fold change is on record?
A: -0.024

Q: Which log2 fold change does the source give for KDELR2 (UniProt P33947) here?
A: -0.295

Q: With KTN1 (UniProt Q86UP2) as the target, how does the log2 fold change read?
A: 0.032

Q: With KHDRBS1 (UniProt Q07666) as the target, how does the log2 fold change read?
A: -0.006

Q: For KSR1 (UniProt Q8IVT5), which log2 fold change is on record?
A: 0.054

Q: With LUC7L3 (UniProt O95232) as the target, how does the log2 fold change read?
A: -0.007

Q: With LAMP2 (UniProt P13473) as the target, how does the log2 fold change read?
A: -0.061

Q: With MED1 (UniProt Q15648) as the target, how does the log2 fold change read?
A: -0.025

Q: With MICU2 (UniProt Q8IYU8) as the target, how does the log2 fold change read?
A: 0.057

Q: With ILK (UniProt Q13418) as the target, how does the log2 fold change read?
A: 0.01

Q: With KIF13A (UniProt Q9H1H9) as the target, how does the log2 fold change read?
A: 0.028

Q: Which log2 fold change does the source give for KIF3A (UniProt Q9Y496) here?
A: -0.031

Q: For KDM5D isoform 3 (UniProt Q9BY66), which log2 fold change is on record?
A: -0.451 (active)

Q: For KIAA1324L (UniProt A8MWY0), which log2 fold change is on record?
A: -0.017

Q: For MIER1 isoform 12 (UniProt Q8N108), which log2 fold change is on record?
A: 0.297 (active)

Q: MIA2 (UniProt Q96PC5) was tested. Which log2 fold change did it give?
A: -0.013

Q: For LIMA1 isoform 4 (UniProt Q9UHB6), which log2 fold change is on record?
A: 0.014

Q: How did the log2 fold change turn out when METTL18 (UniProt O95568) was run?
A: -0.037

Q: KIF21A isoform 4 (UniProt Q7Z4S6) was tested. Which log2 fold change did it give?
A: 0.094

Q: How did the log2 fold change turn out when LUC7L (UniProt Q9NQ29) was run?
A: 0.006

Q: How did the log2 fold change turn out when KEL (UniProt P23276) was run?
A: 0.004

Q: With LEO1 (UniProt Q8WVC0) as the target, how does the log2 fold change read?
A: 0.061

Q: LARP4 isoform 4 (UniProt Q71RC2) was tested. Which log2 fold change did it give?
A: 0.041

Q: MFF (UniProt Q9GZY8) was tested. Which log2 fold change did it give?
A: 0.012

Q: How did the log2 fold change turn out when MFN1 (UniProt Q8IWA4) was run?
A: 0.025

Q: Which log2 fold change does the source give for MCL1 (UniProt Q07820) here?
A: 0.268

Q: Which log2 fold change does the source give for LYN (UniProt P07948) here?
A: 0.026

Q: Which log2 fold change does the source give for ILVBL (UniProt A1L0T0) here?
A: -0.02

Q: For KCTD2 (UniProt Q14681), which log2 fold change is on record?
A: 0.015

Reference: the supplement of paper PMC10849652
